# Experimental data taken from PubChem BioAssay AID463173 (ICCB-Longwood Screening Facility, Harvard Medical School, 2010).
# About 4,300 (8.3%) of roughly 52,000 compounds were called active. Many of the other results were omitted from the sample, so actives are more common in it than they were. A number with no mark means an inactive call. Cut-off read from the data, not from the text of the source: active = survival mostly below about 52% (no sharp cut-off); inactive = mostly above about 56%.
# Test system: DeltatarO mutant
# Test: growth inhibition of S. aureus wild type versus tarO mutant, primary screen, teichoic acid synthesis inhibitors, RN4220, OD600 (AID 463173)
# Conditions: OD600, 18 h, stronger effect = lower value, screened at 18.75 µg/mL (by protocol)
row,SMILES,survival
1,CCCCS(=O)(=O)c1oc(-c2cccs2)nc1S(=O)(=O)c1ccc(F)cc1,56%
2,Cc1ccc2c(c1)c1c(c(=O)n(-c3ccccc3C)c(=O)n1Cc1ccccc1F)n2C,73%
3,COc1cc2c(C(=O)N(C)c3cc(Cl)ccc3OC)cn(CC(C)C)c(=O)c2cc1OC,48% (active)
4,Cc1nn(-c2ccccc2)c2[nH]c(=O)c(CNCc3cccnc3)cc12,102%
5,CCC(Oc1ccccc1)C(=O)Nc1ccc2oc(-c3ccc(OC)cc3)nc2c1 (stereo not drawn),111%
6,CCCCNc1nc2c(c(=O)n(Cc3ccc(Cl)c(Cl)c3)c(=O)n2C)n1C,-10% (active)
7,Cc1ccc(NC(=O)c2ccc3nc(Cc4ccccc4)oc3c2)cc1F,25% (active)
8,Cc1cccc(NC(=O)c2cc(S(=O)(=O)N3CCCCCC3)cn2C)c1C,67%
9,COc1ccc(-c2cc(C(=O)Oc3ccccc3)c3cc(C)ccc3n2)cc1,9% (active)
10,CCN1CCSc2ccc(C(=O)NC(C)c3ccccc3)cc21 (stereo not drawn),66%
11,COc1cc(Cl)c(NC(=O)c2cc(CN3CCCC3)on2)c(OC)c1,94%
12,O=C1CN(C(=O)c2ccc(S(=O)(=O)N3CCCCC3)cc2)C(c2ccc(F)cc2)c2cc(Cl)ccc2N1 (stereo not drawn),62%
13,Cn1nnnc1SCCCNCc1cccc(OCc2ccc(F)cc2)c1,115%
14,COc1ccc(CNC(=O)C(=O)Nc2c3c(nn2-c2ccccc2)CSC3)cc1,86%
15,Cc1ccc(NC(=O)CSc2nc3nccnc3c(=O)n2CCc2c[nH]c3ccccc23)c(C)c1,45% (active)
16,CCCN(C(=O)CCc1nc(-c2ccc(OC)cc2)no1)c1ccccc1F,3% (active)
17,Cc1ccc(NC(=O)Cn2c(=O)n(Cc3nc(-c4ccccc4)no3)c(=O)c3cc4c(cc32)OCO4)cc1C,77%
18,Cc1cccc(Cn2ccn(Cc3ccc(Cl)cc3)c(=O)c2=O)c1,121%
19,COC(=O)C1=C(c2ccccc2)c2ccccc2S(=O)(=O)N1CC(=O)Nc1ccc(F)c(F)c1,40%
20,COc1ccc(NC(=O)c2c(C)oc3ccc(O)c(CN4CCN(Cc5ccccc5)CC4)c23)cc1,56%
21,CC(C)CCNC(=O)Nc1ccc2c(c1)N(C)C(=O)c1ccccc1S2,89%
22,Cc1ccccc1NS(=O)(=O)c1ccc2c(c1)NC(=O)CCS2,64%
23,COc1ccc2c(c1)-c1nc(NC(=O)c3cc(OC)c(OC)c(OC)c3)sc1CC2,57%
24,Cc1cccn2c(=O)cc(COc3cccc(NC(=O)c4ccccc4F)c3)nc12,-5% (active)

row,SMILES,survival
1,CCCNC(=O)N1c2ccc(F)cc2CCC1C (stereo not drawn),87%
2,CC(CNC(=O)c1sc2ncccc2c1-n1cccc1)c1ccccc1 (stereo not drawn),102%
3,Cc1cccc(-n2cc(-c3ccccc3)c3c(NC4CCCC4)ncnc32)c1,98%
4,CCc1ccccc1NC(=O)Nc1cc(C(=O)NCc2ccc(C)cc2)ccc1N1CCCC1,113%
5,CCOC(=O)c1c(NC(=O)COc2ccc(F)cc2)sc2c1CCC(C)C2 (stereo not drawn),70%
6,N#C/C(=C\c1ccc(Cl)cc1)c1nc2ccccc2[nH]1,57%
7,COc1ccc(Nc2nc(N)nc(CSc3nc4ccccc4s3)n2)cc1,21% (active)
8,CCN(c1ccccc1)c1ncnc2c1cnn2-c1ccc(C)cc1C,55%
9,CCOCCn1ccc2c(OCC(=O)Nc3ccc(C(N)=O)cc3)cccc2c1=O,37% (active)
10,CC(C)c1ccc(C(=O)CC2(O)C(=O)N(CCc3ccccc3)c3ccc(Cl)cc32)cc1 (stereo not drawn),33% (active)
11,COc1ccc(CCCc2nnc(SCC(=O)Nc3ccc(Cl)cc3)o2)cc1,92%
12,O=C(Nc1c(C(=O)Nc2cccc(F)c2)oc2ccccc12)c1cc2ccccc2o1,35% (active)
13,CC1CCN(c2nc3ccc(C(=O)NCc4ccc(Cl)cc4)cc3s2)CC1,128%
14,Cc1ccc(NC(=O)c2cc3c(-c4ccccc4)nn(-c4ccccc4)c3s2)cc1,50%
15,Cc1ccc(CNC(=O)c2c[nH]n3c(=O)c(Cc4ccc(F)cc4Cl)c(C)nc23)cc1,-13% (active)
16,Cc1cccc(-c2cc(NC(=O)c3ccccc3C)n(-c3ccccc3)n2)c1,80%
17,CCN(CC)C(=O)c1sc2c(c1C)c(=O)n(CCc1ccccc1)c(=O)n2Cc1ccc(F)cc1Cl,89%
18,Cc1ccc(NC(=O)CSc2nnc(C)s2)c(C)c1,67%
19,Cc1cc(C)cc(NC(=O)C(=O)NCC(c2cccnc2)N2CCOCC2)c1 (stereo not drawn),107%
20,O=S(=O)(NCc1ccccc1Cl)c1ccc(-c2cnc(C3CC3)o2)cc1,101%
21,CCCNC(=O)c1ccc(Cn2c(SCC(N)=O)nc3ccccc3c2=O)cc1,91%
22,CCC(=O)Nc1nnc(S(=O)(=O)N2c3ccccc3CC2C)s1 (stereo not drawn),92%
23,CCN1CCN(c2cc(C)c3cc(NC(=O)c4cccc(Cl)c4)ccc3n2)CC1,23% (active)
24,COc1cccc(CNC(=O)Cn2c(=O)oc3cc(S(=O)(=O)N4CCCC4)ccc32)c1,122%

row,SMILES,survival
1,CCOC(=O)C1CCCN(C(=O)c2[nH]c3ccccc3c2Sc2ccc(Cl)cc2)C1 (stereo not drawn),37% (active)
2,COc1ccc(NC(=O)Cn2c(=O)n(CCCC(=O)NCCc3ccc(C)cc3)c(=O)c3ccccc32)cc1Cl,97%
3,Cc1cccc(S(=O)(=O)c2cn(Cc3ccc(F)cc3)c3cc(N4CCCCC4)c(F)cc3c2=O)c1,-2% (active)
4,Cc1nc(-c2ccc(Cl)cc2)sc1CCNC(=O)C(=O)Nc1ccccc1C#N,80%
5,Cc1ccc(C)c(NC(=O)Cn2ncc3c(C)n(Cc4ccc(F)cc4)c(C)c3c2=O)c1,71%
6,C=CCNC(=O)c1cc2sccc2n1Cc1ccccc1,85%
7,O=C(NCc1ccc(Cl)cc1)c1cnc2sc(N3CCCC3)nn2c1=O,72%
8,Cc1ccc(NC(=O)C(C)Sc2nnc(C3CCCCC3)n2C)cc1 (stereo not drawn),109%
9,COc1ccc(NC(=O)Cn2cc(C(=O)c3ccc(C)c(C)c3)c(=O)c3cc(OC)ccc32)cc1,72%
10,Cc1cccc(NC(=O)N2CC=C(c3c[nH]c4ccccc34)CC2)c1C,73%
11,CN1C(=O)CC(NCCc2ccc(S(N)(=O)=O)cc2)C1=O (stereo not drawn),72%
12,CCN(CC)C(=O)COc1ccc2ccc(=O)oc2c1,84%
13,COC(=O)c1ccc([C@H]2Nc3ccc(S(=O)(=O)Nc4ccc(F)cc4)cc3[C@H]3C=CC[C@H]32)cc1,53% (active)
14,CC(=O)c1ccc(Nc2nc3ccccc3nc2-n2nc(C)cc2C)cc1,44% (active)
15,CCc1ccc(CNC(=O)c2cccc(-n3cnc4cccnc43)c2C)cc1,88%
16,Cc1ccc(NC(=O)c2sc3ccccc3c2Cl)cc1,66%
17,COc1ccc(-c2ccc(CCC(=O)O)n2-c2ccc(Cl)cc2C)cc1,47% (active)
18,COc1ccc(CNC(=O)CCc2cn(C)c3ccccc23)cc1,57%
19,CC(Sc1nc(-c2ccccc2)cc(C(F)(F)F)n1)C(=O)N1CCCC1 (stereo not drawn),101%
20,COc1ccc(OC)c(N=c2oc3cc(O)ccc3cc2C(=O)Nc2ccccn2)c1,70%
21,COc1cccc(OCc2nc3ccccc3n2CCOc2ccccc2)c1,35% (active)
22,COc1ccccc1-c1cc2nc(C)c(CCC(=O)Nc3ccc(Br)c(C)c3)c(C)n2n1,67%
23,Cc1ccc(C)c(N2CCN(CCCNC(=O)c3cnn(-c4ccccc4)c3C3CCN(C(=O)OC(C)(C)C)CC3)CC2)c1,104%
24,COc1ccc(CNC(=O)c2nc(SC(C)C)ncc2Cl)cc1,114%

row,SMILES,survival
1,Cc1ccc(-n2nc(C(=O)N(C)c3ccccc3Cl)c3c4ccccc4n(C)c3c2=O)cc1,88%
2,CSc1ncc(C(=O)NCc2ccc(C)cc2)c(C)n1,69%
3,COC(=O)c1ccc(OCC2c3cc(OC)c(OC)cc3CCN2C(=O)c2ccc(F)cc2)cc1 (stereo not drawn),76%
4,O=C(Nc1ccccc1F)c1oc2ccccc2c1NC(=O)c1c(F)cccc1F,26% (active)
5,Brc1ccc(-c2nc(N3CCN(c4ccccc4)CC3)c3ccccc3n2)cc1,117%
6,CCCCNC(=O)Cn1cnc2sc(C)c(S(=O)(=O)N3CCN(c4ccccc4OC)CC3)c2c1=O,86%
7,O=C(NCCC1=CCCCC1)c1ccc2c(c1)ncn2-c1cccc(Cl)c1,98%
8,Cc1ccccc1-c1nc2scc(CCNC(=O)C(=O)Nc3ccc(F)cc3F)n2n1,-2% (active)
9,COc1ccc(CNC(=O)CSc2nc(-c3ccc(OC)c(OC)c3)cc(C(F)(F)F)n2)cc1,72%
10,CCn1c(C(=O)Nc2cc(Cl)ccc2C)cc2sc(Cl)cc21,77%
11,CCn1c(=O)c2cc(C(=O)N(C)c3cc(C)ccc3C)sc2c2ccccc21,105%
12,Cc1ccc(C)n1-c1nnc(N2CCC(C(=O)Nc3ccccc3Br)CC2)s1,91%
13,Cc1ccccc1CNC(=O)CCC(=O)N1CC2CCCN2c2ccccc21 (stereo not drawn),55%
14,CCS(=O)(=O)N1CC(=O)N(c2ccc(Cl)cc2)C(C)(C(=O)NC2CCCCCC2)C1 (stereo not drawn),115%
15,COc1ccc(NC(=O)CSc2nc3cc(OC)c(OC)cc3c3nc(-c4ccccc4)nn23)cc1Cl,123%
16,COc1ccc(N(C(=O)Cn2nnc3ccccc32)C(C(=O)NCC2CCCO2)c2sccc2C)cc1 (stereo not drawn),94%
17,CCOC(=O)c1cc2c(=O)n3ccccc3nc2n(C(C)C)c1=NC(=O)c1c(-c2c(F)cccc2Cl)noc1C,151%
18,CC(C)CCn1c(=O)c2sccc2n2c(CCCC(=O)NC(C)c3ccccc3)nnc12 (stereo not drawn),88%
19,COc1ccc(NC(=O)c2cc(C)nc3c2c(C)nn3-c2ccc(C)cc2)cc1OC,94%
20,COc1cc(C(=O)Nc2ccc3oc(-c4ccc(C)c(Br)c4)nc3c2)cc(OC)c1OC,93%
21,CCOC(=O)c1c(S(=O)(=O)NCC(=O)NCc2ccccc2Cl)c(C)n(C)c1C,97%
